# Source: ChEMBL document CHEMBL1961873, “Compounds: GSK PKIS; Assays: Nanosyn kinase panel” (2012)
# How the values were obtained:
# [1] = biological target: T1, Serine/threonine-protein kinase D2 (Homo sapiens) (UniProt Q9BZL6); conditions: at 1 µM;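 note: mean value of PRKD2 inhibition, from the GSK PKIS screening panel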
# T1 sequence (whole entry): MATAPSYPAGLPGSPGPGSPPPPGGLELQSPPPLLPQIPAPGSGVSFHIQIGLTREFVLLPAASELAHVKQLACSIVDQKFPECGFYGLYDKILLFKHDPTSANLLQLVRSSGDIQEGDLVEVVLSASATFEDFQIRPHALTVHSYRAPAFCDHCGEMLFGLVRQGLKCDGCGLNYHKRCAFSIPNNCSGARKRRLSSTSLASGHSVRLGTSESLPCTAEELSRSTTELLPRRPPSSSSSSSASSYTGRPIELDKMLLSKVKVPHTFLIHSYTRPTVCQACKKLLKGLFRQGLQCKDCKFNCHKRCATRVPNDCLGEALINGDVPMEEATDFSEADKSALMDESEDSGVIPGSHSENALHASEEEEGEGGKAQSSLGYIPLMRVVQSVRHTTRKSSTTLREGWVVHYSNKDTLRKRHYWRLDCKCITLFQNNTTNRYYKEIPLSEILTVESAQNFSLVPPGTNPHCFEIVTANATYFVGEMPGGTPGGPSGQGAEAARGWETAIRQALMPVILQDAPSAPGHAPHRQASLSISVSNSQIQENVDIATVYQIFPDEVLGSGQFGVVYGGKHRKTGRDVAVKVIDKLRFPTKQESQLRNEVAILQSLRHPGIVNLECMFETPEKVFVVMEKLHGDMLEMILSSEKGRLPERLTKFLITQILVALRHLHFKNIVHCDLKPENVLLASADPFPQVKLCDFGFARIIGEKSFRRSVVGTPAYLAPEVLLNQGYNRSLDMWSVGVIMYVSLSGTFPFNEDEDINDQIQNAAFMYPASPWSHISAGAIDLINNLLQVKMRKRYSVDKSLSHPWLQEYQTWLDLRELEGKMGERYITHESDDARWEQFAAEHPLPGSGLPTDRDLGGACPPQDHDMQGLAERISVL
# [2] = biological target: T2, Serine/threonine-protein kinase D3 (Homo sapiens) (UniProt O94806); conditions: at 0.1 µM
# T2 sequence (whole entry): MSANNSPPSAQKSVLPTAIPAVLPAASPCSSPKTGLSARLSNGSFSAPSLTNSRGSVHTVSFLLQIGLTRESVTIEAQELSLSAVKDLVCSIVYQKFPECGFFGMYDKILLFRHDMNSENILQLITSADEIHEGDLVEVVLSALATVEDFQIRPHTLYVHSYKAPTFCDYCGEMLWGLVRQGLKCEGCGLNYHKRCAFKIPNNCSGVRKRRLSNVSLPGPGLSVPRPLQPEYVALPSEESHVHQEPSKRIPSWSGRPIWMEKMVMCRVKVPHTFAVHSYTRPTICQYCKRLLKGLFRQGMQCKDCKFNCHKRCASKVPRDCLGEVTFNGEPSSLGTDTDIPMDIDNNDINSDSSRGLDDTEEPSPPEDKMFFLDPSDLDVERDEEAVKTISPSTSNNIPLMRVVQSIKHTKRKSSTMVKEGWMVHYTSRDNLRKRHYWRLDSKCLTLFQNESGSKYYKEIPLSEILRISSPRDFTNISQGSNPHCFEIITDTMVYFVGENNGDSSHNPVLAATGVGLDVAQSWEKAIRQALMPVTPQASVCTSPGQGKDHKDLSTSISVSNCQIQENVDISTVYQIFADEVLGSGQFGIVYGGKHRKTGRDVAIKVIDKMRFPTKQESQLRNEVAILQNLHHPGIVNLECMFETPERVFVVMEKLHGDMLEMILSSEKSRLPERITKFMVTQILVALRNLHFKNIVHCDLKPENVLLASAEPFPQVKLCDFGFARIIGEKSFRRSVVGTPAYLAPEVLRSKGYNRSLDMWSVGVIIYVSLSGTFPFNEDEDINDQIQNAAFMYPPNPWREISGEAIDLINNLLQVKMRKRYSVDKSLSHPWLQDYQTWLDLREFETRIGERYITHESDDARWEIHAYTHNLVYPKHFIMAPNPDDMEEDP
# [3] = biological target: T2, Serine/threonine-protein kinase D3 (Homo sapiens); conditions: at 1 µM
# [4] = biological target: T3, cGMP-dependent protein kinase 1 (Homo sapiens) (UniProt Q13976); conditions: at 0.1 µM
# T3 sequence (whole entry): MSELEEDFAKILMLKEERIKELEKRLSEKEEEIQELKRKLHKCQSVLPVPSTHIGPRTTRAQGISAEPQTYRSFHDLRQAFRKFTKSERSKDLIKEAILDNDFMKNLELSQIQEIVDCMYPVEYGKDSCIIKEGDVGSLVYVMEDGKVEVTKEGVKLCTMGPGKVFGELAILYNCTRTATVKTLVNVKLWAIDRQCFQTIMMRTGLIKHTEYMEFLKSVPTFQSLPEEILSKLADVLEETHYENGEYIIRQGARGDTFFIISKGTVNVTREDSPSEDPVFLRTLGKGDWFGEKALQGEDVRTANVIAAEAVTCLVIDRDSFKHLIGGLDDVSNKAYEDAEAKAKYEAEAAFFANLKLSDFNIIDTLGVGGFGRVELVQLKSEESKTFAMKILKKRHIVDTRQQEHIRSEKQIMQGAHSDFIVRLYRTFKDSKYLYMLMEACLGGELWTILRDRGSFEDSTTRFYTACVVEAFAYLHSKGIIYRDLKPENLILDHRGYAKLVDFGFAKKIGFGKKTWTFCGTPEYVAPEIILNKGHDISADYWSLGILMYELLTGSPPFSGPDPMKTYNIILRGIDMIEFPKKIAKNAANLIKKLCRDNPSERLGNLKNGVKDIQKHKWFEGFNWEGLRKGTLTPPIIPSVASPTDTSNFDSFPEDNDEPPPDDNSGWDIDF
# [5] = biological target: T3, cGMP-dependent protein kinase 1 (Homo sapiens); conditions: at 1 µM
# [6] = biological target: T4, cGMP-dependent protein kinase 2 (Homo sapiens) (UniProt Q13237); conditions: at 0.1 µM
# T4 sequence (whole entry): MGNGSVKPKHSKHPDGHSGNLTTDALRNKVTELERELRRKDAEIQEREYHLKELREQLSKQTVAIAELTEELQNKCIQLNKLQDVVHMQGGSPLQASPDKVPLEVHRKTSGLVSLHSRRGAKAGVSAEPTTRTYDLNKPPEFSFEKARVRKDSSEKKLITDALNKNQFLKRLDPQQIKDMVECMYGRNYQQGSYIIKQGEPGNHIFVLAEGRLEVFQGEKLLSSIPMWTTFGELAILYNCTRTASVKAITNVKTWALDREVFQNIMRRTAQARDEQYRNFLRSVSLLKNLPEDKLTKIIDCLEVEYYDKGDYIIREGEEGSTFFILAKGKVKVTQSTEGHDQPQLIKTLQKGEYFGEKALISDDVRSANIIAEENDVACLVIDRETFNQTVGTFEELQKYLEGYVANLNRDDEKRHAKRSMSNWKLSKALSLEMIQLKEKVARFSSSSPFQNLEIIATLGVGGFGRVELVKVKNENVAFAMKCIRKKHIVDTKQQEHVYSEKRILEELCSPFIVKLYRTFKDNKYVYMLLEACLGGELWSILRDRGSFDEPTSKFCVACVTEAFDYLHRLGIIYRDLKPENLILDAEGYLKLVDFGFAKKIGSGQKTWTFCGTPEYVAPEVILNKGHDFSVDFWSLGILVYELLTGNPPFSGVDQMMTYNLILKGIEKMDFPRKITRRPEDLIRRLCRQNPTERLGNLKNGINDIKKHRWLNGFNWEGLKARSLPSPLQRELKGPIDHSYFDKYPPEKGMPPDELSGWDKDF
# [7] = biological target: T4, cGMP-dependent protein kinase 2 (Homo sapiens); conditions: at 1 µM
# [8] = biological target: T5, cAMP-dependent protein kinase catalytic subunit PRKX (Homo sapiens) (UniProt P51817); conditions: at 0.1 µM
# T5 sequence (whole entry): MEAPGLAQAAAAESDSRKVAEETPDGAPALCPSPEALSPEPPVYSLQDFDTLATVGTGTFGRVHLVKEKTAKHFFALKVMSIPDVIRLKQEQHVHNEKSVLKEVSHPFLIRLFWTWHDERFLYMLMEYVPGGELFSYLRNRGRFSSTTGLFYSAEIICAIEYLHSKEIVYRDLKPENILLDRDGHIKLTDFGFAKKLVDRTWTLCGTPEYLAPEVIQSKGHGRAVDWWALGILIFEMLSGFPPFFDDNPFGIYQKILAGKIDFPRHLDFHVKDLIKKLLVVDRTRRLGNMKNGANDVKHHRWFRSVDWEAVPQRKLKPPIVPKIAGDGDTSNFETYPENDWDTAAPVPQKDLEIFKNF
# [9] = biological target: T5, cAMP-dependent protein kinase catalytic subunit PRKX (Homo sapiens); conditions: at 1 µM
# [10] = biological target: Rho-associated protein kinase 1 (Homo sapiens) (UniProt Q13464); conditions: at 0.1 µM
# Rho-associated protein kinase 1 (Homo sapiens), sequence (Q13464 2-1354 limits assumed): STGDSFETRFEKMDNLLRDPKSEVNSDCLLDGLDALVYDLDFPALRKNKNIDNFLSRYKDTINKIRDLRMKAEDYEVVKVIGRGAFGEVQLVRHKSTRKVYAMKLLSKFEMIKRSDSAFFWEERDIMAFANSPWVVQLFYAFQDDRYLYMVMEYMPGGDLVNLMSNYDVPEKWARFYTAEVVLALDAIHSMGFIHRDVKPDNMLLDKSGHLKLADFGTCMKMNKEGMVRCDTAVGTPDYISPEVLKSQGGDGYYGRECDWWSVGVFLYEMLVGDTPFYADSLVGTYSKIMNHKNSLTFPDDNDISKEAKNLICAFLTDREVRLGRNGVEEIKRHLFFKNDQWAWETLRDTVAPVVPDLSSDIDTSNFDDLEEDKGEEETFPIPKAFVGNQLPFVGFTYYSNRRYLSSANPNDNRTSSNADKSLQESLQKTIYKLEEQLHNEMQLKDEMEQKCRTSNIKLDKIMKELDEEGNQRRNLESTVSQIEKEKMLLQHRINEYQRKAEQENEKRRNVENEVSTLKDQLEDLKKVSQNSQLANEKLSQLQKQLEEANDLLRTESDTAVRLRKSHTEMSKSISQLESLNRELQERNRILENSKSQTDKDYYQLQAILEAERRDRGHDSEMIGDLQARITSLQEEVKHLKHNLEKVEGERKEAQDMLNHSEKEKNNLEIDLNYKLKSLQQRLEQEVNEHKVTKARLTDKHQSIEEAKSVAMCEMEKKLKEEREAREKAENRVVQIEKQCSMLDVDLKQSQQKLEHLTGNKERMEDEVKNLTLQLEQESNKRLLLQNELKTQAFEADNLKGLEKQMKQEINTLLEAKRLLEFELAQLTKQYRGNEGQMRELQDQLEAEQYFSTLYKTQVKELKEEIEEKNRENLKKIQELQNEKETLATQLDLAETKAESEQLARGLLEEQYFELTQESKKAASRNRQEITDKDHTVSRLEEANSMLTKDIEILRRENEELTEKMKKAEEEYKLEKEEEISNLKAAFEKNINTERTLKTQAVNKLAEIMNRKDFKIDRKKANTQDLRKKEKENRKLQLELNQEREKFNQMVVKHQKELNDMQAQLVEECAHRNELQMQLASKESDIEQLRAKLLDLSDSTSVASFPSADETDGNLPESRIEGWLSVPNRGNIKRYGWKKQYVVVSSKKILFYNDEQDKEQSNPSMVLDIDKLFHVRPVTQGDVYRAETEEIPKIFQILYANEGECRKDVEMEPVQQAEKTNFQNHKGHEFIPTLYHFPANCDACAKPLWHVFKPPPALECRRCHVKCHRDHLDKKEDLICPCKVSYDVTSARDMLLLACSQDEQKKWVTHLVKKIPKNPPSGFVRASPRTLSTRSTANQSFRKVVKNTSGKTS
# [11] = biological target: Rho-associated protein kinase 1 (Homo sapiens) (UniProt Q13464); conditions: at 1 µM
# [12] = biological target: Rho-associated protein kinase 2 (Homo sapiens) (UniProt O75116); conditions: at 0.1 µM
# [13] = biological target: Rho-associated protein kinase 2 (Homo sapiens) (UniProt O75116); conditions: at 1 µM
# [14] = biological target: Ribosomal protein S6 kinase alpha-1 (Homo sapiens) (UniProt Q15418); conditions: at 0.1 µM
# Ribosomal protein S6 kinase alpha-1 (Homo sapiens), sequence (Q15418 whole entry): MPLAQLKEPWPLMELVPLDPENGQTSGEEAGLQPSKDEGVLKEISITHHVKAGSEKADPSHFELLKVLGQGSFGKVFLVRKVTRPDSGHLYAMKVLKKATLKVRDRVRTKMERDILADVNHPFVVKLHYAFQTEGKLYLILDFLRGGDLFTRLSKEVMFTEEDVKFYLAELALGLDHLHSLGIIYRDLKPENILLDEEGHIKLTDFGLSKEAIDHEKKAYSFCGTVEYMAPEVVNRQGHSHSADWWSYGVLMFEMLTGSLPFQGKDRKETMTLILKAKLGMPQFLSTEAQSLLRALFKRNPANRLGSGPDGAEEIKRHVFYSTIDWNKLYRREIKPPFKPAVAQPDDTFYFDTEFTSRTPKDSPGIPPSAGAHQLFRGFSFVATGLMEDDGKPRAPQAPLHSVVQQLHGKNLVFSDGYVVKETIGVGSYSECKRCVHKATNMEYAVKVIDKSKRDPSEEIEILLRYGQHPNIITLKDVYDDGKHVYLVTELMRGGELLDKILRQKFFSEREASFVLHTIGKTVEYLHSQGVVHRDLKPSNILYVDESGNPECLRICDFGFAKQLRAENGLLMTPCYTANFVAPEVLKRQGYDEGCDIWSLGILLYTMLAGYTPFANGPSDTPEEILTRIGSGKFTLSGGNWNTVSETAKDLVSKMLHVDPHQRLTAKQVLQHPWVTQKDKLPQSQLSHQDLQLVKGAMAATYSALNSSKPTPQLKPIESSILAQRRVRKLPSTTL
# [15] = biological target: Ribosomal protein S6 kinase alpha-1 (Homo sapiens) (UniProt Q15418); conditions: at 1 µM
# [16] = biological target: Ribosomal protein S6 kinase alpha-3 (Homo sapiens) (UniProt P51812); conditions: at 0.1 µM
# Ribosomal protein S6 kinase alpha-3 (Homo sapiens), sequence (P51812 whole entry): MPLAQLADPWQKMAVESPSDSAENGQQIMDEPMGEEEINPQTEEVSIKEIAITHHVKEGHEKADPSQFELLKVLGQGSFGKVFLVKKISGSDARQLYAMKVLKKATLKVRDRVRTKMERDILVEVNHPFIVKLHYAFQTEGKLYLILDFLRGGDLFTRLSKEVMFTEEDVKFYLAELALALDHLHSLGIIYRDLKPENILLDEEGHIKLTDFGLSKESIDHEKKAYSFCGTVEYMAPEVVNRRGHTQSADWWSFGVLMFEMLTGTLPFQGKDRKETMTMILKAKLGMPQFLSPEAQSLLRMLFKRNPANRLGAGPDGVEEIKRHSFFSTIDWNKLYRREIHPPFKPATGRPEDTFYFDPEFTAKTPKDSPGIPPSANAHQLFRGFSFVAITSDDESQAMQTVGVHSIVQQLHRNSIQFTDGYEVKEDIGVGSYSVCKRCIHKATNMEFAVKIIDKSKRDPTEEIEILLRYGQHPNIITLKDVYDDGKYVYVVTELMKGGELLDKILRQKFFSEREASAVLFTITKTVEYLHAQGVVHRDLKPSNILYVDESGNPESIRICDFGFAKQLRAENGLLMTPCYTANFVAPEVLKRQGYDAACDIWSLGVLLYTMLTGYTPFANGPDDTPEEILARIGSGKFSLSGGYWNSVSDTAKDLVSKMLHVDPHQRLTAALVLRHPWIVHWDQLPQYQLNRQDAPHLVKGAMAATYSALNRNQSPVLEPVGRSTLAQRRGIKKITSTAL
# [17] = biological target: Ribosomal protein S6 kinase alpha-3 (Homo sapiens) (UniProt P51812); conditions: at 1 µM
# [18] = biological target: Ribosomal protein S6 kinase alpha-2 (Homo sapiens) (UniProt Q15349); conditions: at 0.1 µM
# Ribosomal protein S6 kinase alpha-2 (Homo sapiens), sequence (Q15349 whole entry): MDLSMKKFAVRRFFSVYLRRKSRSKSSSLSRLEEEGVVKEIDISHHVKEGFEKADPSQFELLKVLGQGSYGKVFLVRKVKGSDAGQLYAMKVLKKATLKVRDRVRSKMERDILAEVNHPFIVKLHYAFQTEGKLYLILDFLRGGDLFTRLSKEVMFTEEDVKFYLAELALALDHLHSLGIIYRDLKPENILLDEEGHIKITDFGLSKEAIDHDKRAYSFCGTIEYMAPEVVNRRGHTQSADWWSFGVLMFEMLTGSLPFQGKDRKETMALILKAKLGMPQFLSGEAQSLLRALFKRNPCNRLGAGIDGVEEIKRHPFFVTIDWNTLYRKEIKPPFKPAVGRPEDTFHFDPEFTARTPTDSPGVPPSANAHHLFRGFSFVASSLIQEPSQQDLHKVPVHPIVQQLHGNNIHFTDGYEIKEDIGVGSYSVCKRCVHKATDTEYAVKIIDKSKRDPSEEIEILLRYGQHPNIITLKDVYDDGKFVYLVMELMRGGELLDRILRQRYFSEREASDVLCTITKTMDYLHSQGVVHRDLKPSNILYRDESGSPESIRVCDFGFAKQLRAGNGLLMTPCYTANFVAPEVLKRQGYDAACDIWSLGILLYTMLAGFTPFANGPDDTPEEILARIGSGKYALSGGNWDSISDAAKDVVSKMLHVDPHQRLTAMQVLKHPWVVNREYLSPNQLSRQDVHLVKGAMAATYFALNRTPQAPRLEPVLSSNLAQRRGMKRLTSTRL
# [19] = biological target: Ribosomal protein S6 kinase alpha-2 (Homo sapiens) (UniProt Q15349); conditions: at 1 µM
# [20] = biological target: Ribosomal protein S6 kinase alpha-6 (Homo sapiens) (UniProt Q9UK32); conditions: at 0.1 µM;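 note: reported value is the mean inhibition of RSK4, from the GSK PKIS kinase inhibitor screen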
# Ribosomal protein S6 kinase alpha-6 (Homo sapiens), sequence (Q9UK32 whole entry): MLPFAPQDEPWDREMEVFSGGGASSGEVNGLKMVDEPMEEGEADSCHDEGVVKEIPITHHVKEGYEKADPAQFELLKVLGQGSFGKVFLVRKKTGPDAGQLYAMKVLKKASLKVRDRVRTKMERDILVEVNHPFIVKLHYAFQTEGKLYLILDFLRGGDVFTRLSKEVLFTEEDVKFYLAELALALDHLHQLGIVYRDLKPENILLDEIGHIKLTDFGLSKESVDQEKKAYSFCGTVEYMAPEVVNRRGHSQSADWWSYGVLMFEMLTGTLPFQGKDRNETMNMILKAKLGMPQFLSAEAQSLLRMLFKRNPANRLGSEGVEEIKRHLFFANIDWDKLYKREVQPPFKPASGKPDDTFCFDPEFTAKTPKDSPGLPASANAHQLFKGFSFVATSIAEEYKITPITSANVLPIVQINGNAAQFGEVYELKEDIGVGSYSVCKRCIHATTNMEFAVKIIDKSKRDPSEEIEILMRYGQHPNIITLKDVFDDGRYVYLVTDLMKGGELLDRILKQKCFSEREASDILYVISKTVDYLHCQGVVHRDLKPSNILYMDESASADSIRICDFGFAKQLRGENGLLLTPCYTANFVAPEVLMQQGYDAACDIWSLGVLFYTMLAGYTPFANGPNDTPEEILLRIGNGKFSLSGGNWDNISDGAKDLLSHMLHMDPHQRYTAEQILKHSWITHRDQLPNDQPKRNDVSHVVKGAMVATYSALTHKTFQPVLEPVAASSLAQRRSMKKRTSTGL
SMILES,inhibition [1] [%],inhibition [2] [%],inhibition [3] [%],inhibition [4] [%],inhibition [5] [%],inhibition [6] [%],inhibition [7] [%],inhibition [8] [%],inhibition [9] [%],inhibition [10] [%],inhibition [11] [%],inhibition [12] [%],inhibition [13] [%],inhibition [14] [%],inhibition [15] [%],inhibition [16] [%],inhibition [17] [%],inhibition [18] [%],inhibition [19] [%],inhibition [20] [%]
CCCN1CCC(c2ccc(Nc3nc(Nc4cc(F)ccc4C(N)=O)c4cc[nH]c4n3)c(OC)c2)CC1,75.7,13.6,65.9,9.75,46.5,8.54,47,1.4,4.23,17.2,64.6,19.9,69.8,37.4,69.7,26.5,66.8,12,53.5,23.4
N#Cc1c(NC(=O)CN2CCOCC2)sc2c1CCCC2,6.36,4.08,6.46,3.2,4.74,2.59,2.65,2.18,3.49,0.84,0.87,5.37,3.55,2.13,3.62,1.56,0.9,1.89,1.68,1.4
CNC(=O)c1cncc(/C=C/c2ccccc2Cl)c1,-1.08,0.25,-0.83,1.15,2.29,2.05,2.68,1.22,2.62,0.5,1.5,3.13,6.36,0.85,2.91,1.15,1.38,-0.36,-1.02,0.95
COc1cc(Nc2nccc(Nc3ccc4c(C)n[nH]c4c3)n2)cc(OC)c1OC,2.94,1.3,2.54,3.29,3.61,2.12,2.71,0.71,-0.26,2.06,7.47,1.83,12.1,-0.21,-0.01,1.04,0.03,0.87,0.74,1.26
Cc1cccc2c1NC(=O)/C2=N\Nc1ccc(S(N)(=O)=O)cc1,3.1,3.5,3.85,0.72,2.94,3.15,3.38,1.15,2.2,1.31,2.1,3.93,1.59,1.09,1.6,0.33,1.26,1.69,2.49,1.43
CNC(=O)c1cc(-c2ccc(F)cc2)cc(-c2ccc(S(=O)(=O)N3CCCC3)cc2)c1N,1.98,3.24,3.34,1.61,2.76,1.41,0.53,2.59,1.29,1.6,1.95,1.69,2.18,0.9,1.77,1.31,1.69,2.73,2.91,0.1
